Measured values as given in PubChem BioAssay AID1508600 (Functional Genomics Laboratory (NCATS/FGL), 2020).
About 3,700 (7%) of roughly 53,000 sequences were called active.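 Rule for the calls: active = gene knockdowns whose robust z-score for IL-1 alpha signal is at least 2 or at most -2, so actives lie on both sides; inactive = the rest.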 Many of the other results were omitted from the sample, so actives are more common in it than they were.

Assay: Components of the Cytosolic LPS Sensing Pathway: Gene Identification via Genome-wide siRNA Screen;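 note: robust z of the log signal after scaling to non-targeting control siRNA wells of the plate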
Conditions: RAW264.7 macrophages, IL-1a HTRF, actives lie on both sides, screened at 100 nM (by protocol), cells primed 5 h with Pam3CSK4 first
Outline: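 IL-1a HTRF of supernatants after 24 hour LipidA transfection of Pam3CSK4-primed (5 hours) RAW264.7 cells, 48h post-siRNA transfection (100 nM). Scores: percent of plate negative-control median, then log-based robust z-score.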

z-score, inactive:
GGUCAAUGAACAGCACCGGTT against Igfbp2 0.723
GCCCUCAUCAGAAGAAACUTT against Cox7b2 0.864
CCUGUGAAAGAUGCUUAUATT against Capn7 -1.65
GCUCCCAUUAUCAUUCAAATT against D3Ertd751e 1.67
CCCACUAAGGAGAUCAGUUTT against Lasp1 1.32
GGGAGUUUUUAUAUGGUUUTT against Ybey 1.27
GGGACCAGAUAGAAAUUAUTT against Arhgef25 0.414
GGACUUUAAUCACAGACAATT against Fem1b -1.73
GGCAUCCAUCAACAACAGGTT against Ahsa1 -0.925
CCGAAAGGCUGGUACAUUCTT against Kin -0.494
GGACAAUGCCCUGUAUCAGTT against Clic3 -0.822
GGAUAAACGGACAGGCCCATT against Socs2 0.282
GGCCUUCAAGUGCAUGAUGTT against Yaf2 -1.65
GGGAAACUCUCAGAUGAAGTT against Sh2d7 -1.9
GGGAGAAGGUAAGUGCAUGTT against Golga7b -0.343
GGGCAAAGACAGUAUUCAATT against B530045E10Rik 0.4
GGUUUUAUCCCUGUUUCCUTT against Naaa -0.115
GCUCCAGCUUGCACUCUUGTT against Trp53i13 1.36
GGGCUUAUGGAGUUGUAAATT against Avpi1 -0.633
GGAUGGAGACCUCUCCUUUTT against Guca2a 1.36
GGUACUUCCUCAUUUACCUTT against Zdhhc4 0.541
CGGAAUCAUACAUUGGUUCTT against Zfp217 1.22
GGUAGAAGUGAAAAAGAUATT against Bhmt -0.386
GGCUGCUCGAAUCAGUCAUTT against Slc27a3 0.237
GCCAUGUUCUUUGCUCCCATT against Pigl -1.8
GGAGAAGGAUGAAGACGGATT against Map1lc3a 0.397
GCACAGCUAAACUUAACUATT against Taz 0.711
CCAUUGUAGUCAGUCAAAUTT against Pip -0.498
GGAAUUCCUUCGUUUCCUUTT against Usp2 1.64
GCUGGCUAGAAUCUUACCCTT against Aph1c 0.554
CGUAUAUCGAUGAAGAUGATT against BC016579 -1.12
GGCUAUGACAAUGCCUACATT against Maged2 0.00495
GGCUCUGAAUUAACUCCAGTT against Srpk3 -0.654
GGUUUUUAACCAAACAUGATT against Actr3 -0.784
GCUCGAUCAUGGGCCUAUATT against Crls1 -0.189
GCCGAGUGAAUGAAAGGACTT against Ppp1r32 -0.758
CCCACCUUCCGACUUGAAUTT against Col12a1 -1.12
GGAGAUUCACUUUCUAUCUTT against B3gnt9 0.656
GGGUCUCAGCAGUGCAAACTT against Txnip -0.486
GGAUACCACUUUAGAACCATT against Fgfr2 0.484
AACCAGUCCUUGAAAAGAGTT against Olfr128 -1.01
CCACUUCUACAUACUUAAUTT against Plau 0.62
GGAAACCUCCGAAAGGCAUTT against Rcor1 -0.0503
GGGAUAGCAAGACUUUCACTT against C5ar1 0.194
GGCCAGAGGACUAUGUUAUTT against C1s2 1.24
GGUAGAGCUGCACUUUGGATT against Hddc3 -1.43
GCUCUUAGAGAUUUGUUUGTT against Usp14 0.389
GGAGCUACACACAUAGGAATT against Clec2h 0.891
CGUGGUGCCUUUGAAUCUGTT against 9530056K15Rik 1.2
CCACCAAUGAUUUGAUGCATT against Gpr75 -0.0162
GGUCAAGCAAGUGUUGGUUTT against Gart -0.0147
GGCGAAUUAAUUAACCGCCTT against Abcb10 0.798
GCAACCUGUCAUUUUGUGATT against Olfr1134 -1.74
GGCGCACAAUCAAGAUCUUTT against Col4a4 0.385
GGAAGAAGACUCAGAAAGUTT against Prkag2 1.43
GCAAGUGCGGAAGAAAGGATT against Afap1l2 0.0285
GCUACCUGCGACAAGAAAUTT against Defb23 -0.79
GCUCUGUUCACCUACCCGATT against Anapc16 0.264
GCCUAACUAUGAAACUUCGTT against Ppp1r11 0.754
GAUUUUCCUGCUCACAAUGTT against Olfr1269 1.03
GAGGUUUGGCAGAAGUGCATT against Npff -1.95
GGGCAAAUGAUAUAAGGAUTT against Ndufa12 -0.585
GGACUUCUCCUUUAAUAAUTT against Cox7a2l -0.494
GGCAGAAAGUAAAUCCGUGTT against Exoc3l4 -1.22
GCGUGGAGUCUUCAGUCAUTT against Vhl -0.101
GGGACUUGAGUAGCUGACUTT against Sgta -1.49
GGACUUUCGUGAGAGAUUUTT against Fpr2 1.16
GGAUCAUUGACAGUGAAUATT against Blk -1.35
GCUAACAGUAUCCUUAUUUTT against Vmn1r53 -0.436
GGAUGAUCAUUCUAGCUGUTT against Hormad1 0.836
GCAAUUAGUAACUGAGAAUTT against Dpp10 0.0628
GGCUGACUGGACAAUAAAGTT against Krt85 -1.28
CCAUCUAACCCUAUAUUAGTT against G6pdx -1.21
GCAUGAAGUUGCACAUCCCTT against Cox8b -0.42
GGGUUAAUGCAGCUCACGUTT against Lrrtm1 0.425
GGUCUGUGGGAAACAUAAATT against Gria3 -0.233
GCACUCAAGACCUGUAUGATT against Cldn18 0.627
CCAAUCCUCAACCUUGAAUTT against Ddx19a 0.0508
GGAAUAGUAACUCUUUCUCTT against Ehbp1l1 -0.0157
GCUCACUUAUCUACGUUUUTT against Trim15 0.639
CGUGGUGAACGAGAUUGAUTT against Kcnab1 1.21
CCCUCUUAGUAACUGGCUCTT against Cdhr4 -0.0846
GCUAAAGCUAAGAUUGAAGTT against Poli -0.0266
GGAGUGGUGUGUCAUUGAUTT against Impact -0.663

z-score, active:
GGAGCAACAGAGAUUUCUUTT against Sergef 2.07
GCAUCCCGACUACAAGUACTT against Sox21 -2.06
GGAGCAUCCCGACUACAAGTT against Sox21 3.54
GCUAGUUAUCUAAUCUCUGTT against Nuak1 2.79
GCGUGUAGGAAUAAUACCUTT against Psmc6 -2.66
GGAACUGAUAAACUACUCUTT against Olfr1126 -2.08
GGUAGAGGAUGCGAUGCUGTT against Msi2 4.61
GCAAAUGACUUCCAACAAUTT against Uqcrq 3.84
GAAAAGUGCACCAUCAGCCTT against Ly6g5b -2.27
GCGAAACUUCCAGAUCUAGTT against Cnot11 2.14
CCUCCUACUGUUUAAUGUUTT against Exd2 2.47
GGACCAGACGAACAGUGAUTT against Surf2 2.28
GGACUAUUUGCUGAUGGACTT against Trpc6 2.74
GGCUCUAACAGCUACAUGUTT against Hspb7 -2.21
GGAACGUGGAUCUUUUUAUTT against Wiz 2.42
GGAUAGCAGCUGAGUUUUATT against Asb5 2.57
GUCUGUCAUUUGUGGAAAUTT against Olfr1495 -2.17
CCCACUUUGAAAAAGACUCTT against Mei4 2.5
CGUAGGACUGAAUCAGCUUTT against Slc13a3 -3.04
UAUUCUAUCCGAACACCUUTT against Gm4884 2.19
GGCUCUUUGUUCAGUUUUUTT against Fxyd3 2.52
GCAAAAUUAUCAGUGAGGATT against Nt5c3b -2.54
GGAAGGGUAAAUUUAGAAGTT against Arrdc3 2.83
CGACGAAGUGGUCGGAAUUTT against Cryzl1 2.1
